Pf apPOL inh – Pf-apPOL DNA polymerase inhibition. Recombinant Pf-apPOL, molecular beacon fluorescence, 1.5 h. inhibition, % at 10 µM. actives 0.25% (n = 210,000)
mHTT-CaM PPI inh – mHTT-calmodulin interaction abrogation | actives 3.6% (n = 190,000) | inhibition, % at 15 µM | AID 1671202 | AlphaScreen His-mHTT/GST-CaM binding, luminescence | P42858;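 further: 0% = both proteins with DMSO and 100% = one protein alone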
Active calls of the source: *; i = inactive; / = no result given. Sampled rows, rich in hits. Any-hit rate of the full collection: about 3.6%. No stated cut-off is given here; in the data, active means inhibition above about 50%; inactive means the rest.

SMILES	Pf apPOL inh	mHTT-CaM PPI inh
Cc1ccc(-n2cnc(C(=O)NCc3ccccc3F)n2)cc1	-3.9	-6.0
CC/C(=C/c1ccccc1)c1cccc2[nH]c3c(OC)cccc3c12	-4.7	53.6*
Cc1ccc2nc(NC(=O)CN3C(=O)c4ccccc4C3=O)sc2c1	1.4	3.9
Cc1onc(-c2c(Cl)cccc2Cl)c1C(=O)Nc1ccc(F)c([N+](=O)[O-])c1	42.3	63.0*
CN(C)c1ccc(CCNC(=O)Nc2ccc3c(c2)OCO3)cc1	-4.2	17.6
COc1ccc(C(=O)Nc2nc3n(n2)C(c2ccccc2)C=C(c2ccccc2)N3)cc1 (centres undefined)	0.1	61.0*
CC(Nc1c2ccccc2nc2ccccc12)C(=O)NC(CC(N)=O)C(=O)O (centres undefined)	1.6	1.0
COc1cc(OC)c2c(-c3cccc(-c4cccc(C)c4)c3)cc(=O)oc2c1	-7.5	-5.9
COc1cc(C2C(C#N)=C(N)Oc3n[nH]c(C(C)(C)C)c32)cc(OC)c1OC (centres undefined)	-0.1	-1.4
O=C(CCSc1ccccc1)NCCn1nc(-c2ccc(Cl)cc2)ccc1=O	-11.0	-16.3
C[C@@H]1CC=C[C@H]2[C@H]1C(=O)N(Cc1ccccc1)[C@H]2c1ccoc1	0.7	14.6
COc1ccc(NCC(O)Cn2c(C)c(C)c3ccccc32)cc1 (centres undefined)	1.8	57.0*
COc1ccc(N=C(N)C(C#N)=Cc2[nH]c3ccccc3c2O)cc1	2.5	69.0*
CCCN1CCN(c2ncc3c(n2)CCN(Cc2cccc(C)c2)C3)CC1	-6.8	13.3
Cc1nn(-c2ccccc2)nc1C(=O)ON1C(=O)C2C3C=CC(O3)C2C1=O (centres undefined)	-72.3	/
c1cncc(C(N2CCOCC2)N2CCOCC2)c1	-0.6	0.0
CC(C)(C)c1ccc(C(=O)N2CCC(=O)N([C@H](COCc3ccccc3)Cc3ccccc3)CC2)cc1	-5.6	7.0
O=C1c2ccccc2-c2onc3c(Cl)cc(O)c1c23	-1.1	53.0*
Cn1cc(CCNC(=O)c2ccc(Cl)s2)c2cccnc21	-1.3	2.4
COc1cc(C2C3=C(CCCC3=O)Nc3nc(-c4ccc(O)cc4)nn32)cc(OC)c1OC (centres undefined)	-2.0	12.3
O=Nc1ccc(NOC(=O)/C=C/c2ccccc2)cc1	-8.2	73.0*
O=C(NCc1ccc(Br)cc1)c1ccc2ncnc(N3CCCC3)c2c1	4.7	2.0
COC(=O)C1CN(CCc2ccccc2)CCS(=O)(=O)N1Cc1ccccc1 (centres undefined)	-2.9	12.3
CCOc1ccc(N=c2scc(-c3ccc(Cl)s3)n2CCCO)cc1	-1.8	35.0
Cc1ccnc(Nc2ccc(N3CCN(C(=O)c4cnccn4)CC3)nn2)c1	-7.8	90.4*
SMILES	Pf apPOL inh	mHTT-CaM PPI inh
COc1ccccc1-c1c(C(F)(F)F)oc2cc(OCC=C(C)C)ccc2c1=O	0.8	-7.7
COc1ccccc1/C=C/CN1CCN(c2ccccc2)CC1	-4.4	32.1
COc1ccc(Cl)cc1NC(=O)CN1C(=O)CC(C)Sc2ccccc21 (centres undefined)	-4.0	-0.4
CCCCN(CCCNC(=O)C1CC(=O)N(CCc2ccccc2)C1)c1ccccc1 (centres undefined)	1.5	79.5*
Nc1ccccc1-c1nnc(SCC(=O)c2ccc(F)cc2)o1	-3.7	-13.5
CCOC(=O)C1CCC(CNC(=O)N2CC3CCCN3c3ccccc32)CC1 (centres undefined)	-2.3	65.6*
Cn1cccc1/C=C1\CCC/C(=C\c2cccn2C)C1=O	-2.6	79.0*
COc1ccc(Nc2ncc3c(n2)CCN(Cc2ccc(N(C)C)cc2)C3)c(OC)c1	-6.7	35.7
Cc1ccc([N+](=O)[O-])cc1S(=O)(=O)N1CCCC(C)(C)C1	-6.9	3.6
CC1C(=O)N(Cc2cn(CC3CCCCC3)nn2)CCS(=O)(=O)N1Cc1ccc(-c2ccccc2)cc1 (centres undefined)	-0.1	72.8*
CCn1cc(CN2CCC(C(=O)NCc3cccc(F)c3)CC2)c2cc(OC)ccc21	-3.2	25.2
Clc1ccc(-c2cn3c(n2)CCC3)cc1Cl	-2.7	38.0
O=C(Nc1c(Cc2ccccc2)nc2ccccn12)C(Cl)Cl	22.5	44.3
O=C(Nc1ccc(Br)cc1)C1CCn2c(nc3ccccc32)C1 (centres undefined)	-1.0	9.5
N#CC1=C(N)C(C#N)(C#N)C(c2cccs2)C2CC(c3ccccc3)CC=C12 (centres undefined)	-4.3	96.0*
O=C1OC(Nc2ccc(S(=O)(=O)Nc3ccc(Cl)nn3)cc2)c2ccccc21 (centres undefined)	-1.7	-43.0
CN1CCN(c2cc(N3CCN(C(=O)c4cccs4)CC3)c([N+](=O)[O-])cc2F)CC1	-4.5	4.4
O=C1CCCC(O)=C1C(C#Cc1ccccc1)C1=C(O)CCCC1=O	-2.3	87.0*
O=S1(=O)c2ccc(N3CCCC3)cc2Oc2ccccc2CN1Cc1cn(Cc2ccc(Cl)cc2)nn1	-4.8	-1.6
Cc1ccc(S(=O)(=O)c2cc3c(=O)n4cccc(C)c4nc3n(Cc3ccco3)c2=N)cc1	4.8	21.0
O=C(CN1C(=O)C(c2ccc(Cl)cc2)=NC12CCCCC2)Nc1cccc(F)c1	-5.9	75.6*
Oc1nc(Nc2ccccc2)sc1C=C1C=Nc2ccccc21	0.2	69.0*
CCc1ccc(S(=O)(=O)Nc2ccc(Cl)cn2)cc1	10.1	-1.0
O=C1c2[nH]nc(-c3ccc(F)cc3)c2C(c2ccccc2[N+](=O)[O-])N1c1ccccc1 (centres undefined)	-0.8	83.0*
CCOc1ccc(NCC(O)Cn2c(C)c(C)c3ccccc32)cc1 (centres undefined)	-1.9	84.0*
SMILES	Pf apPOL inh	mHTT-CaM PPI inh
OCCn1c(-c2ccc(I)cc2)csc1=Nc1cccc(Cl)c1	4.0	80.0*
CCCn1ncc(N2CCC(C(=O)N3CCCCC3)CC2)cc1=O	-3.5	-7.8
CC(C)Cc1nc(SCC(=O)Nc2ccc(S(N)(=O)=O)cc2)n[nH]1	61.5*	-4.6
Cc1ccc(C(=O)N2CCn3cnnc3C2)cc1F	-0.1	-15.2
COc1cccc(C=C2Oc3c(ccc4c3CN(Cc3ccco3)CO4)C2=O)c1	-31.6	20.3
CCc1cccc(NC(=O)COc2cc(C)nc(N3CCCC3)n2)c1	-1.4	-4.6
COc1ccc(Nc2cc(C)nc(NCCNC(=O)c3snnc3C)n2)cc1	-5.2	-1.8
C=CCNC(=O)c1c[nH]c2ccc(S(=O)(=O)N(CC)c3ccc(F)cc3)cc2c1=O	-10.2	15.0
O=C(NCCCn1cccc1)c1cc(-c2ccccc2)on1	-150.8	6.6
CCSc1ccsc1C1C(C#N)=C(N)N(c2ccccc2)C2=C1C(=O)CCC2 (centres undefined)	-2.3	15.0
O=C(CCc1ccccc1)N1CCc2c(nc3cc(-c4ccccc4)[nH]n3c2=O)C1	8.0	71.7*
Cc1ccc(NC(=O)CCn2c(N3CCCCC3)nc3ccccc3c2=O)cc1	-5.7	-1.6
CCCCOc1ccc(C(=O)Nc2c3c(nn2-c2cccc(Cl)c2)CS(=O)(=O)C3)cc1	-3.8	14.0
CCOc1cccc2c1OC1(C)CC2NC(=O)N1c1ccc(Cl)cc1 (centres undefined)	-10.1	0.0

Screening results from PubChem.
